DAX1 inh-1: inhibits human nuclear receptor DAX1 | actives 0.99% (n = 340,000) | inhibition, % at 6.75 µM | HEK293 Gal4-DAX1 luciferase reporter, luminescence;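 active means inhibition above the mean over all tested compounds plus 3 SD, cut at about 4.2% in these data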;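 further: 0% = DAX1-transfected cells with DMSO and 100% = empty-vector control cells with DMSO; inhibition shows as a rise in luminescence from relieved DAX1 repression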
Target sequence (P51843 207-470 limits assumed): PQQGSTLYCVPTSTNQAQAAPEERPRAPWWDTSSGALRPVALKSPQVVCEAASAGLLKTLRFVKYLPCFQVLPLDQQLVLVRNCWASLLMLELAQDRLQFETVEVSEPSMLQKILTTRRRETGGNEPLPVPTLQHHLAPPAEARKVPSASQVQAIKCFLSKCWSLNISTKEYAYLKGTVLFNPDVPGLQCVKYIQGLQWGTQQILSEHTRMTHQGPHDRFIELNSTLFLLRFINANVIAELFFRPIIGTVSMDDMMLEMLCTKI
ssDAF-12 act: S. stercoralis DAF-12 activation, primary screen; HEK293 ssDAF-12/GRIP1 lit1-tk-luc reporter, luminescence; % of 3 µM dafachronic acid response; activation, % at 6.8 µM; actives 1% (n = 370,000);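 active means activation above the mean over all tested compounds plus 3 SD, cut at about 0.9% in these data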;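 further: 0% = DMSO-only wells and 100% = 3 µM delta7-dafachronic acid wells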
hgDAF-12 ag: agonists of H. glycines DAF-12 nuclear receptor. activation, % at 6.8 µM. actives 1.8% (n = 370,000). HEK293 GAL4-hgDAF12 UAS-luciferase reporter, agonist luminescence; normalized to butyrate control;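 active means activation above a cutoff set at the mean of all screened compounds plus 3 SD, cut at about 10% in these data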;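 further: 0% = DMSO wells and 100% = sodium butyrate wells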
hcDAF12 agonist: activates DAF-12 receptor from parasite H. contortus | HEK293 hcDAF-12 lit1-tk-luc reporter, luminescence; 0% DMSO, 100% Δ7-dafachronic acid | activation, % at 6.8 µM | actives 1.4% (n = 370,000);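 active means activation above the mean of all tested compounds plus 3 SD, cut at about 5.5% in these data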;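 further: 100% = response to 3 µM Δ7-dafachronic acid high control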
DAX1 inh-2: inhibitors of DAX1 repression of SF-1 activated StAR promoter. actives 1.1% (n = 370,000). AID 652010. inhibition, % at 6.8 µM. HEK293T StAR-luciferase reporter, SF-1/DAX-1 repression relief;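 active means inhibition above the mean over all tested compounds plus 3 SD, cut at about 3.6% in these data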;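 further: 0% = DAX-1 cells with DMSO and 100% = cells lacking DAX-1 with DMSO; higher inhibition means more luminescence from relief of DAX-1 repression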
* = called active by the depositor; x = not tested or not shown. Only some compounds are listed: those with a hit (about 4.1% of all), similar ones and a draw of the others.

SMILES	DAX1 inh-1	ssDAF-12 act	hgDAF-12 ag	hcDAF12 agonist	DAX1 inh-2
COc1cccc(/C=C2\CC3(OC(=O)C(C)(C)C)CCCN2C3)c1 (centres undefined)	x	-1.4	-1.0	-2.0	0.7
O=C(/C=C/c1ccccc1)Nc1ccc(Br)cn1	2.2	0.6	13.0*	1.4	-1.5
COc1ccc(C(=O)N/C(=C\c2cn(C)c3ccccc23)C(=O)NCCCN2CCOCC2)cc1OC	0.1	-0.5	2.2	0.2	-0.3
COC(=O)[C@H](CC(C)C)N(Cc1cn(Cc2ccccc2)nn1)S(=O)(=O)c1ccc(F)cc1Br	x	-1.8	-4.2	-4.5	-0.3
Cc1cc(C)nc(NC(=S)Nc2ccc(F)cc2F)c1	-0.4	-1.8	0.1	0.6	-0.6
COc1ccccc1C(=O)NCC(=O)Nc1ccc2c(c1)OCO2	-0.5	-0.8	-1.2	-1.5	0.1
CCN1C(=O)C(CC(=O)Nc2ccc(OC)cc2)N(Cc2cccnc2)C1=S (centres undefined)	-0.5	2.7*	-0.5	-1.9	-0.5
O=C(CCS(=O)(=O)c1ccccc1)Nc1nc2cc3c(cc2s1)OCO3	4.9*	-1.4	-1.4	1.2	0.1
Cc1ncsc1C(=O)Nc1nc2c(s1)CC(C)CC2 (centres undefined)	0.9	0.3	12.8*	3.1	2.8
COC(=O)[C@]12C[C@H](CC(=O)NCc3cccs3)C(=O)N(CCC3=CCCCC3)C1=C[C@H](C(C)(C)C)O[C@@H]2C	x	-1.3	1.4	0.7	-0.8
COC(=O)c1ccc2c(c1)N(C)CCS2	4.4*	-1.2	-3.4	-1.0	0.4
COc1cc(C(=O)Nc2nnc(CC(=O)NCc3ccccc3)s2)cc(OC)c1OC	4.2*	-1.1	-2.0	-0.7	1.9
CC(=O)c1ccc([C@H](O)[C@@H](C(=O)N(C)c2ccccc2)C2CC2)cc1	x	-1.3	-1.3	-1.9	-0.7
O=C(Nc1ccc2nc3ccccc3nc2c1)c1ccc(Br)cc1	-0.9	-1.7	-0.3	-2.0	0.5
O=C(CSc1nnc(COc2ccccc2)n1-c1ccccc1)Nc1ccc2c(c1)OCO2	x	-1.0	1.2	-1.5	-2.0
Cc1cc(C)cc(OCc2nnc(N)s2)c1	3.4	-0.1	-2.4	-0.6	-0.5
Cc1ccc(N2/C(=N/c3nc(C)cc(C)n3)NC(=O)CC2C(=O)O)cc1 (centres undefined)	-0.4	0.2	2.8	5.8*	0.3
C1CCc2nc3c(nc2C1)CCCC3	5.0*	-1.0	0.9	-0.8	0.6
Cc1cccnc1NC(=S)Nc1ccc(F)cc1F	0.5	-1.9	10.8*	2.1	0.7
C#CCSc1nnnn1-c1cccc(Cl)c1	4.3*	-1.6	1.9	-2.4	-0.5
O=C(N/N=C1\CCCCc2ccccc21)c1ccccn1	1.2	0.7	12.3*	0.8	2.7
COc1cccc(-c2ccc(SCc3ccccn3)nn2)c1	0.5	0.5	11.8*	2.0	2.5
C[C@@H]1CN([C@@H](C)CO)S(=O)(=O)c2ccc(-c3cccc(C#N)c3)cc2O[C@@H]1CN(C)C(=O)c1ccc(F)cc1	0.1	-1.0	1.3	-2.6	-1.7
Cc1ccccc1-n1ncc(C(C)NC(=O)c2ccccc2)c1C (centres undefined)	1.7	-1.6	0.9	0.5	-0.9
Cc1cc(Nc2ccc(C)c(Cl)c2)nc(N2CCOCC2)n1	x	-1.0	-0.6	-2.2	0.1
SMILES	DAX1 inh-1	ssDAF-12 act	hgDAF-12 ag	hcDAF12 agonist	DAX1 inh-2
CN(C)c1c(F)cc(C(=O)NCc2ccccc2)cc1F	4.3*	-1.5	0.3	-1.0	0.2
COc1cc(NC(=O)C/C(C)=N/NC(=O)c2ccccn2)c(OC)cc1Cl	0.7	0.3	13.1*	4.0	1.5
CCCCCCCCCCCCN1CCSCCS1(=O)=O	x	-1.2	-1.2	-2.1	1.5
O=C(c1ccccc1C(=O)N1CCN(c2ccccc2)CC1)N1CCN(c2ccccc2)CC1	-0.1	-0.3	-1.8	-1.9	-0.5
c1ccc(OCc2nc3ccccc3[nH]2)cc1	2.6	-0.9	11.0*	-0.2	2.3
Fc1ccc(-c2nnc(-c3ccc(F)cc3)o2)cc1	1.6	-0.8	0.3	2.5	0.2
O=C(Cc1ccccc1)c1ccc(N2CCOCC2)cc1	1.1	-0.6	11.1*	0.8	1.1
O=C(NCc1ccccc1)[C@H]1CCCN1	x	-1.4	0.2	-0.6	0.8
CCc1nc2ccc(C(=O)Nc3ccc(Cl)c(Cl)c3)cn2c1N(C)Cc1ccc(OC)cc1	x	-0.2	11.8*	0.7	0.4
Cc1cc(=O)[nH]c(=S)n1-c1ccccc1	0.0	0.9*	9.2	2.1	2.1
O=C1NC(=Nc2ccccc2)S/C1=C\c1cccs1	1.0	1.4*	6.7	4.6	0.0
Clc1ccc(OCCOc2ccc(Br)nc2Br)c(Cl)c1	x	-1.9	6.0	-2.0	x
Cn1c2c(c(=O)n(C)c1=O)[C@@]1(C(=O)Nc3ccccc31)C(C#N)=C(N)O2	-0.6	-0.9	-4.2	1.5	0.2
CN(CCc1ccccn1)C(=O)c1cccnc1Oc1ccccc1	6.4*	-1.0	0.3	0.8	0.1
CCCCCCCCN1C(=O)[C@@H](CC(=O)NCCCN2CCCC2=O)C[C@@]2(C(=O)OC)C1=C[C@H](C(C)C)O[C@@H]2C1CC1	x	-0.6	-2.4	1.3	-0.9
OC(c1cccs1)(c1cccs1)C1C[N+]2(CF)CCC1CC2 (centres undefined)	0.6	-0.9	0.3	5.8*	0.0
CCCCNC(=O)c1ccc(CS(=O)(=O)c2cccc(C(F)(F)F)c2)o1	1.7	-1.6	-1.2	-0.1	-1.1
COc1cc(C=O)ccc1OCc1ccc(Cl)nc1	2.0	-1.3	11.4*	0.5	1.3
O=C1C(=O)c2ccccc2C(O)=C1c1ccccc1F	1.6	-1.1	-4.8	-1.6	-0.8
CC(C)CN1C(=O)[C@]2(CC(=O)N(C)C2c2ccccc2)c2cc(-n3cc(CCCC#N)nn3)ccc21 (some centres undefined)	x	-1.1	-0.1	3.1	0.1
CCn1c(COc2cccc3cccnc23)nnc1SCC(=O)OC	0.3	-1.6	-2.0	-0.3	0.2
O=C(Nc1nnc(-c2ccco2)o1)C1CC1	0.4	-0.9	-0.2	6.4*	-0.2
O=S(=O)(Nc1ccc(-c2cn3ccccc3n2)cc1)c1ccccc1	4.3*	-1.1	5.9	0.6	0.1
CC(C)CNC(=O)C1CSCCS(=O)(=O)N1Cc1ccccc1 (centres undefined)	x	-0.7	2.0	1.6	-1.0
Cc1cc(C)cc(NC(=O)OC2CC3CC2[C@H]2CCCCN2[C@H]3Cc2ccccc2)c1 (some centres undefined)	x	-0.1	1.7	0.5	-0.5
Cc1ccc(NS(=O)(=O)c2ccc(Br)s2)nc1	2.4	1.3*	-3.0	-0.7	0.3
O=S(=O)(NCC1NCCc2ccccc21)c1ccccc1 (centres undefined)	8.3*	-0.7	-2.0	1.3	-0.1
COc1ccc(-c2noc(-c3ccc(Br)o3)n2)cc1	1.9	-0.9	8.7	0.7	1.2

Assay outcomes as filed in PubChem BioAssay.
